Type in all cases: functional
Test [1] deals with Solute carrier family 2, facilitated glucose transporter member 1 (Homo sapiens) (UniProt P11166). In words: ST_JUDE_LEISH: Cytotoxicity at 2uM final concentration against transgenic Leishmania Mexicana promastigotes LmGLUT1 that are glucose transport deficient and complemented with the human glucose transporter GLUT1. Activity is measured by DNA content using SYBR green in vitro.

The target of test [2] is Hexose transporter 1 (Plasmodium falciparum) (UniProt O97467). Kind of test: ST_JUDE_LEISH: Cytotoxicity at 2uM final concentration against transgenic Leishmania Mexicana promastigotes LmPfHT that are glucose transport deficient and complemented with the Plasmodium falciparum hexose transporter. Activity is measured by DNA content using SYBR green in vitro.
For test [3], the target named is Glucose transporter (Leishmania mexicana) (UniProt O61059). Kind of test: ST_JUDE_LEISH: Cytotoxicity at 2uM final concentration against transgenic Leishmania Mexicana promastigotes LmGT2 that are glucose transport deficient and complemented with the L. Mexicana glucose transporter 2. Activity is measured by DNA content using SYBR green in vitro.

Structures are written as SMILES.

Solute carrier family 2, facilitated glucose transporter member 1 (Homo sapiens), sequence (P11166 whole entry): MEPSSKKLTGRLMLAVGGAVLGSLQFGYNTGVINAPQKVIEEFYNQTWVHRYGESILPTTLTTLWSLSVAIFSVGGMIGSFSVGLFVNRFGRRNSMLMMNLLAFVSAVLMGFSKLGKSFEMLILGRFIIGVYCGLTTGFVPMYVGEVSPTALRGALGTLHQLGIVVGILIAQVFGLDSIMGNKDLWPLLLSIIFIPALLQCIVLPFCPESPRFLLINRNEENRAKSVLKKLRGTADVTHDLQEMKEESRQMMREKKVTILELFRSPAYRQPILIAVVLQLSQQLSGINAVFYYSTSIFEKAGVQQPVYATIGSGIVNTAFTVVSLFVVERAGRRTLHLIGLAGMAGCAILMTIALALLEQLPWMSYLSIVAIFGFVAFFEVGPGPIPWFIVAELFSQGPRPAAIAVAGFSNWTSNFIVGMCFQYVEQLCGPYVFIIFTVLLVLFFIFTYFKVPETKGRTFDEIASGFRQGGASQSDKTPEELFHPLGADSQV

`CCOC(=O)C(=CNc1ccc(Cc2cnc(N)nc2N)cc1CC)C(=O)OCC`: the inhibition in test [1] was 2.65%; in test [2], 2.16%; in test [3] it was -3.12%.

As to `Cc1cc(C2CCN(CCCCNC(=O)c3ccc(NC(=O)c4ccc(Cl)cc4)cc3)CC2)c(C)cc1OCc1nccn1C`, the inhibition is 0.5% in test [1], 0.08% in test [2] and 0.69% in test [3].

In the case of `CCN1CCN(c2cc(C)c3cc(NC(=O)C=Cc4cccc(OC)c4OC)ccc3n2)CC1`, the inhibition worked out at 5.91% in test [1], 11.3% in test [2] and 1.27% in test [3].

On to `OC(c1ccc2ccccc2c1)C1CN(CCc2ccccc2)CCC1(O)c1ccccc1` (stereo unspecified), for which the inhibition in test [1] was 0.49%; in test [2], -3.49%; in test [3] it was 0.03%.

As for `Cc1cc(F)ccc1N(c1nc(-c2cc(Cl)ccc2Cl)cs1)C1CCNC1` (stereo unspecified), the inhibition in test [1] stood at 8.82%; in test [2], 7.41%; in test [3] it was 4.16%.

For `Cn1nccc1C(=O)NCCNCc1ccc(-c2cccc(-c3nc4ccccc4[nH]3)c2)cc1`, the figures for the inhibition in test [1], in test [2] and in test [3] were -0.28%, -0.94% and 0.68%, respectively.

Turning to `CCOc1c(OC)ccc2c1CCN(CCN1CCC(NC(=O)c3ccc(-c4cccc(C(F)(F)F)c4C(F)(F)F)cc3)CC1)C2`, the results for the inhibition in test [1], in test [2] and in test [3] were 1.91%, 1.96% and 1.39%, respectively.

Regarding `O=C(Nc1ccc2ccccc2c1)N(CCCn1ccnc1)Cc1csc(-c2ccc(CNCc3ccccc3)cc2)n1`, the inhibition is -0.95% in test [1], 0.41% in test [2] and 1.63% in test [3].

Take `COc1cc(F)c2ncc(Cl)c(CCN3CCC(NCc4ccc5c(c4)NC(=O)CO5)CC3)c2c1`: the inhibition stood at 7.29% in test [1], 7.51% in test [2] and 2.39% in test [3].

In the case of `COc1ccc2c(=O)c(-c3ccc(OC(F)(F)F)cc3)c(C)[nH]c2c1`, the inhibition in test [1] is -0.72%; in test [2], 1.76%; in test [3] it was 1.81%.

For `CN(C)CCOc1ccc(NC(=O)NC(C)(C)c2nc(-c3ccc(Cl)c(O)c3)c(-c3ccncc3)[nH]2)cc1`, the inhibition is -2.42% in test [1], -2.62% in test [2] and -2.59% in test [3].

For the molecule `Cc1ccc(O)cc1Nc1ccnc2cc(-c3ccc(CN4CCCCC4)o3)ccc12`, the inhibition in test [1] came to 14.4%; in test [2] it was 12.2%; in test [3], 13.8%.

`CC(=NNC(S)=NCCc1ccccc1)c1ccccn1`: the inhibition in test [1] came out at 57.4%; in test [2], 68%; in test [3] it was 23.6%.

For `Cc1nc2nc(N)nc(N)c2c(C)c1Cc1ccc(Cl)cc1`, the inhibition in test [1] turned out to be 33.4%; in test [2], 43.3%; in test [3] it was 28.7%.

In the case of `Cc1ccccc1OCCCN1CCN(CC(c2ccc(F)cc2)N2CCN(C(C)C)CC2)CC1` (stereo unspecified), the inhibition in test [1] came out at 13.1%; in test [2], 12.5%; in test [3], 14.9%.

Consider `CN(Cc1ccc(-c2ccc(C(F)(F)F)cc2)cc1)C(=O)Cn1c(CCc2cccc(F)c2F)cc(=O)c2ccc(OCC3CCCN3C)cc21` (stereo unspecified), for which the inhibition in test [1] amounted to 3.87%; in test [2] it was 3.45%; in test [3], 4.42%.

Consider `Oc1ccc(CCNc2nc(N/N=C/C=C/c3ccc(Cl)cc3)nc(N3CCNCC3)n2)cc1`, for which the inhibition worked out at 0.83% in test [1], 1.74% in test [2] and 0.91% in test [3].

(Values after ChEMBL document CHEMBL3433997, “St. Jude Leishmania screening dataset” (2016).)
